According to article PMC10812921, “Transcriptional Coactivator BOB1 (OBF1, OCA-B) Modulates the Specificity of DNA Recognition by the POU-Domain Factors OCT1 and OCT2 in a Monomeric Configuration”:

Molecular target: POU1 (OCT1 POU domain) (human, UniProt P14859 260-458)
Assay: EMSA-SELEX-seq; no BOB1; 20 mM Tris-HCl pH 7.6, 140 mM NaCl, 10% glycerol, 0.5 mM EDTA, 0.05% Triton X-100, 0.1 mg/mL BSA, 0.1 mg/mL poly(dI-dC), 5 mM DTT, room temperature, 20 min; high values mean tight binding
Conditions: protein: recombinant; dsDNA, one strand shown
Method in brief: (§1)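 After expression in E. coli BL21, tagged POU-domain proteins were purified under denaturing conditions and then renatured. Each binding reaction held 30 ng protein and 300 ng of a PCR-amplified double-stranded random 35-nt library in 20 μL Tris–HCl pH 7.6 binding buffer, with or without 28 ng coactivator protein, for 20 min at RT. Bands holding complexes were cut from native 6% PAGE, eluted and PCR-amplified across four rounds, and the output was Illumina-sequenced. The value given for binding preference is the share, in percent, of sequenced 8-mers fitting a motif pattern.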

Chain of POU1 (OCT1 POU domain) (P14859 260-458): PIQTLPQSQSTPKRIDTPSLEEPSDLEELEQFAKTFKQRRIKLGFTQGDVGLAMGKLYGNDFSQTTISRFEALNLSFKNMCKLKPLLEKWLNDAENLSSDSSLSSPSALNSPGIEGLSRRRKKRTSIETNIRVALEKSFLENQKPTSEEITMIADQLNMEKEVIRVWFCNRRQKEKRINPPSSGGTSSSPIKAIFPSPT

Sequence	binding signal
AGACTAAT	0.0744 % of ANNNNAAN 8-mers
AGATAAAA	0.0542 % of ANNNNAAN 8-mers
ATCGCAAC	0.0126 % of ANNNNAAN 8-mers
AGCCCAAT	0.0168 % of ANNNNAAN 8-mers
ATACTAAG	0.045 % of ANNNNAAN 8-mers
AAGGCAAT	0.0519 % of ANNNNAAN 8-mers
ATAGAAAT	0.0782 % of ANNNNAAN 8-mers
AATAAAAT	0.214 % of ANNNNAAN 8-mers
ATGGGAAT	0.117 % of ANNNNAAN 8-mers
ATCATAAA	0.0736 % of ANNNNAAN 8-mers
AGAACAAT	0.0378 % of ANNNNAAN 8-mers
AACACAAT	0.0351 % of ANNNNAAN 8-mers
AAACCAAG	0.0233 % of ANNNNAAN 8-mers
AATCCAAC	0.0259 % of ANNNNAAN 8-mers
ATCAGAAC	0.0214 % of ANNNNAAN 8-mers
ACTTGAAA	0.0317 % of ANNNNAAN 8-mers
ACCAGAAT	0.032 % of ANNNNAAN 8-mers
ATTGAAAA	0.09 % of ANNNNAAN 8-mers
ACGAGAAA	0.0381 % of ANNNNAAN 8-mers
ATTAAAAG	0.149 % of ANNNNAAN 8-mers

Sequence	binding signal
AGCGGAAG	0.0202 % of ANNNNAAN 8-mers
ATGACAAC	0.0259 % of ANNNNAAN 8-mers
ATGTCAAG	0.0378 % of ANNNNAAN 8-mers
AGATAAAC	0.04 % of ANNNNAAN 8-mers
AGGCCAAG	0.0271 % of ANNNNAAN 8-mers
ACCCCAAA	0.0198 % of ANNNNAAN 8-mers
AAGCGAAG	0.0271 % of ANNNNAAN 8-mers
AGTCGAAG	0.0305 % of ANNNNAAN 8-mers
AGATGAAA	0.0629 % of ANNNNAAN 8-mers
ATGCTAAC	0.0671 % of ANNNNAAN 8-mers
AGCGTAAA	0.0427 % of ANNNNAAN 8-mers
AAATCAAG	0.098 % of ANNNNAAN 8-mers
ATGGCAAT	0.0545 % of ANNNNAAN 8-mers
AATACAAG	0.0637 % of ANNNNAAN 8-mers
AGCCTAAG	0.0183 % of ANNNNAAN 8-mers
AAGCGAAA	0.0358 % of ANNNNAAN 8-mers
AGGAGAAT	0.0789 % of ANNNNAAN 8-mers
AGTCGAAT	0.061 % of ANNNNAAN 8-mers
AACGTAAA	0.0816 % of ANNNNAAN 8-mers

Molecular target: T1, POU2 (OCT2 POU domain) (human, UniProt P09086 175-386)
T1 sequence: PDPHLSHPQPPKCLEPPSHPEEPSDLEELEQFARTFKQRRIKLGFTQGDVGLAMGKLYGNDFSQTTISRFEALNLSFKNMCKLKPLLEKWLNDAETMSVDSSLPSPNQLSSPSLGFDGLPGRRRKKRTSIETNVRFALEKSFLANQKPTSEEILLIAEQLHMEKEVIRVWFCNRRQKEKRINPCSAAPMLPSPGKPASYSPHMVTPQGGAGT
Assay: as above
Conditions: protein: recombinant; dsDNA, one strand shown
Method in brief: as §1

Sequence	binding signal
AGACTAAT	0.102 % of ANNNNAAN 8-mers
AGATAAAA	0.057 % of ANNNNAAN 8-mers
ATCGCAAC	0.0173 % of ANNNNAAN 8-mers
AGCCCAAT	0.019 % of ANNNNAAN 8-mers
ATACTAAG	0.0518 % of ANNNNAAN 8-mers
AAGGCAAT	0.0489 % of ANNNNAAN 8-mers
ATAGAAAT	0.0961 % of ANNNNAAN 8-mers
AATAAAAT	0.214 % of ANNNNAAN 8-mers
ATGGGAAT	0.128 % of ANNNNAAN 8-mers
ATCATAAA	0.0944 % of ANNNNAAN 8-mers
AGAACAAT	0.0414 % of ANNNNAAN 8-mers
AACACAAT	0.0351 % of ANNNNAAN 8-mers
AAACCAAG	0.0161 % of ANNNNAAN 8-mers
AATCCAAC	0.0288 % of ANNNNAAN 8-mers
ATCAGAAC	0.0242 % of ANNNNAAN 8-mers
ACTTGAAA	0.042 % of ANNNNAAN 8-mers
ACCAGAAT	0.0437 % of ANNNNAAN 8-mers
ATTGAAAA	0.076 % of ANNNNAAN 8-mers
ACGAGAAA	0.0437 % of ANNNNAAN 8-mers
ATTAAAAG	0.171 % of ANNNNAAN 8-mers

Sequence	binding signal
AGCGGAAG	0.0196 % of ANNNNAAN 8-mers
ATGACAAC	0.0207 % of ANNNNAAN 8-mers
ATGTCAAG	0.0535 % of ANNNNAAN 8-mers
AGATAAAC	0.0506 % of ANNNNAAN 8-mers
AGGCCAAG	0.0334 % of ANNNNAAN 8-mers
ACCCCAAA	0.0104 % of ANNNNAAN 8-mers
AAGCGAAG	0.027 % of ANNNNAAN 8-mers
AGTCGAAG	0.0357 % of ANNNNAAN 8-mers
AGATGAAA	0.0558 % of ANNNNAAN 8-mers
ATGCTAAC	0.0949 % of ANNNNAAN 8-mers
AGCGTAAA	0.0455 % of ANNNNAAN 8-mers
AAATCAAG	0.0926 % of ANNNNAAN 8-mers
ATGGCAAT	0.0719 % of ANNNNAAN 8-mers
AATACAAG	0.0662 % of ANNNNAAN 8-mers
AGCCTAAG	0.0207 % of ANNNNAAN 8-mers
AAGCGAAA	0.0391 % of ANNNNAAN 8-mers
AGGAGAAT	0.0771 % of ANNNNAAN 8-mers
AGTCGAAT	0.0604 % of ANNNNAAN 8-mers
AACGTAAA	0.0639 % of ANNNNAAN 8-mers

Molecular target: POU1 (OCT1 POU domain);BOB1 (OBF1, OCA-B) (human;human, UniProt P14859;Q16633 260-458;1-256, |)
Assay: EMSA-SELEX-seq; with BOB1 (ternary complex band); 20 mM Tris-HCl pH 7.6, 140 mM NaCl, 10% glycerol, 0.5 mM EDTA, 0.05% Triton X-100, 0.1 mg/mL BSA, 0.1 mg/mL poly(dI-dC), 5 mM DTT, room temperature, 20 min; high values mean tight binding
Conditions: protein: recombinant;recombinant; copies: 1;1; dsDNA, one strand shown
Method in brief: as §1

Sequence	binding signal
AGACTAAT	0.0507 % of ANNNNAAN 8-mers
AGATAAAA	0.0597 % of ANNNNAAN 8-mers
ATCGCAAC	0.014 % of ANNNNAAN 8-mers
AGCCCAAT	0.0226 % of ANNNNAAN 8-mers
ATACTAAG	0.0441 % of ANNNNAAN 8-mers
AAGGCAAT	0.057 % of ANNNNAAN 8-mers
ATAGAAAT	0.0878 % of ANNNNAAN 8-mers
AATAAAAT	0.185 % of ANNNNAAN 8-mers
ATGGGAAT	0.0995 % of ANNNNAAN 8-mers
ATCATAAA	0.0425 % of ANNNNAAN 8-mers
AGAACAAT	0.0293 % of ANNNNAAN 8-mers
AACACAAT	0.0293 % of ANNNNAAN 8-mers
AAACCAAG	0.0293 % of ANNNNAAN 8-mers
AATCCAAC	0.016 % of ANNNNAAN 8-mers
ATCAGAAC	0.0238 % of ANNNNAAN 8-mers
ACTTGAAA	0.0433 % of ANNNNAAN 8-mers
ACCAGAAT	0.0293 % of ANNNNAAN 8-mers
ATTGAAAA	0.0925 % of ANNNNAAN 8-mers
ACGAGAAA	0.0355 % of ANNNNAAN 8-mers
ATTAAAAG	0.115 % of ANNNNAAN 8-mers

Sequence	binding signal
AGCGGAAG	0.0215 % of ANNNNAAN 8-mers
ATGACAAC	0.0277 % of ANNNNAAN 8-mers
ATGTCAAG	0.0406 % of ANNNNAAN 8-mers
AGATAAAC	0.0519 % of ANNNNAAN 8-mers
AGGCCAAG	0.0312 % of ANNNNAAN 8-mers
ACCCCAAA	0.0109 % of ANNNNAAN 8-mers
AAGCGAAG	0.0238 % of ANNNNAAN 8-mers
AGTCGAAG	0.023 % of ANNNNAAN 8-mers
AGATGAAA	0.0718 % of ANNNNAAN 8-mers
ATGCTAAC	0.0347 % of ANNNNAAN 8-mers
AGCGTAAA	0.0347 % of ANNNNAAN 8-mers
AAATCAAG	0.132 % of ANNNNAAN 8-mers
ATGGCAAT	0.0484 % of ANNNNAAN 8-mers
AATACAAG	0.0675 % of ANNNNAAN 8-mers
AGCCTAAG	0.0219 % of ANNNNAAN 8-mers
AAGCGAAA	0.0429 % of ANNNNAAN 8-mers
AGGAGAAT	0.0624 % of ANNNNAAN 8-mers
AGTCGAAT	0.0468 % of ANNNNAAN 8-mers
AACGTAAA	0.0843 % of ANNNNAAN 8-mers

Molecular target: T2, POU2 (OCT2 POU domain);BOB1 (OBF1, OCA-B) (human;human, UniProt P09086;Q16633 175-386;1-256, |)
T2 sequence 1: T1 sequence
T2 sequence 2: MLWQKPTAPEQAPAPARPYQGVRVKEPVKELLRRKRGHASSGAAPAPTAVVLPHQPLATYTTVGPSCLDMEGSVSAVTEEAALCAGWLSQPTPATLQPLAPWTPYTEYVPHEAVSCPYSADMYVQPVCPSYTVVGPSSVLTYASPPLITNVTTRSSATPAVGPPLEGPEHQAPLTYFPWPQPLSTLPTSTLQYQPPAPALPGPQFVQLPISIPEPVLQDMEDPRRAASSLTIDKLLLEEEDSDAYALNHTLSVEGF
Assay: as above
Conditions: protein: recombinant;recombinant; copies: 1;1; dsDNA, one strand shown
Method in brief: as §1

Sequence	binding signal
AGACTAAT	0.066 % of ANNNNAAN 8-mers
AGATAAAA	0.0462 % of ANNNNAAN 8-mers
ATCGCAAC	0.0239 % of ANNNNAAN 8-mers
AGCCCAAT	0.0231 % of ANNNNAAN 8-mers
ATACTAAG	0.0438 % of ANNNNAAN 8-mers
AAGGCAAT	0.0495 % of ANNNNAAN 8-mers
ATAGAAAT	0.0892 % of ANNNNAAN 8-mers
AATAAAAT	0.164 % of ANNNNAAN 8-mers
ATGGGAAT	0.116 % of ANNNNAAN 8-mers
ATCATAAA	0.0586 % of ANNNNAAN 8-mers
AGAACAAT	0.038 % of ANNNNAAN 8-mers
AACACAAT	0.0421 % of ANNNNAAN 8-mers
AAACCAAG	0.0198 % of ANNNNAAN 8-mers
AATCCAAC	0.0223 % of ANNNNAAN 8-mers
ATCAGAAC	0.0371 % of ANNNNAAN 8-mers
ACTTGAAA	0.0371 % of ANNNNAAN 8-mers
ACCAGAAT	0.0363 % of ANNNNAAN 8-mers
ATTGAAAA	0.0627 % of ANNNNAAN 8-mers
ACGAGAAA	0.038 % of ANNNNAAN 8-mers
ATTAAAAG	0.102 % of ANNNNAAN 8-mers

Sequence	binding signal
AGCGGAAG	0.0173 % of ANNNNAAN 8-mers
ATGACAAC	0.0355 % of ANNNNAAN 8-mers
ATGTCAAG	0.052 % of ANNNNAAN 8-mers
AGATAAAC	0.0487 % of ANNNNAAN 8-mers
AGGCCAAG	0.0264 % of ANNNNAAN 8-mers
ACCCCAAA	0.0124 % of ANNNNAAN 8-mers
AAGCGAAG	0.0231 % of ANNNNAAN 8-mers
AGTCGAAG	0.0347 % of ANNNNAAN 8-mers
AGATGAAA	0.0611 % of ANNNNAAN 8-mers
ATGCTAAC	0.0495 % of ANNNNAAN 8-mers
AGCGTAAA	0.0396 % of ANNNNAAN 8-mers
AAATCAAG	0.128 % of ANNNNAAN 8-mers
ATGGCAAT	0.0578 % of ANNNNAAN 8-mers
AATACAAG	0.0479 % of ANNNNAAN 8-mers
AGCCTAAG	0.0149 % of ANNNNAAN 8-mers
AAGCGAAA	0.0289 % of ANNNNAAN 8-mers
AGGAGAAT	0.0702 % of ANNNNAAN 8-mers
AGTCGAAT	0.0611 % of ANNNNAAN 8-mers
AACGTAAA	0.0578 % of ANNNNAAN 8-mers
